Screening results (PubChem)
Only some compounds are listed: those with a hit (about 5.1% of all), similar ones and a draw of the others.
S1P3 antag: antagonists of human S1P3 receptor; CHO S1P3 NFAT-BLA reporter, FRET fluorescence, antagonist mode; inhibition, % at 4.98 µM; hit rate 0.27% among 170,000;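 active = inhibition above the plate cutoff, the mean inhibition of test wells on that plate plus 3 SD, cut at about 28% in these data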;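 also: cells challenged with S1P at its EC80 of 0.8 µM; blue over green emission ratio from cleaved BLA substrate after 4 h stimulation; 0% = S1P-stimulated wells and 100% = unstimulated DMSO-only wells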
S1P4 ag: agonists of human S1P4 receptor; S1P4-expressing cell line, agonist reporter assay; activation, % at 4.98 µM; hit rate 0.35% among 220,000; AID 1509; in the data active = activation above about 11%;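 also: 0% = DMSO vehicle and 100% = reference agonist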
Cl transport mod: KCC2 (human) Cl- transport modulation | hit rate 2.2% among 190,000 | AID 1456 | KCC2 cells, thallium flux FluoZin-2 fluorescence | Q9H2X9 | B-score of Tl+ flux slope (higher = more flux/activation; lower = inhibition) at 10 µM;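 active = thallium flux slope and its plate-corrected score both differing from the plate sample mean at a set confidence after two filtering rounds, in either direction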;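 also: slope of fluorescence scaled to starting intensity during 10 to 20 s after thallium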
Target sequence (Q9H2X9 whole entry, looked up): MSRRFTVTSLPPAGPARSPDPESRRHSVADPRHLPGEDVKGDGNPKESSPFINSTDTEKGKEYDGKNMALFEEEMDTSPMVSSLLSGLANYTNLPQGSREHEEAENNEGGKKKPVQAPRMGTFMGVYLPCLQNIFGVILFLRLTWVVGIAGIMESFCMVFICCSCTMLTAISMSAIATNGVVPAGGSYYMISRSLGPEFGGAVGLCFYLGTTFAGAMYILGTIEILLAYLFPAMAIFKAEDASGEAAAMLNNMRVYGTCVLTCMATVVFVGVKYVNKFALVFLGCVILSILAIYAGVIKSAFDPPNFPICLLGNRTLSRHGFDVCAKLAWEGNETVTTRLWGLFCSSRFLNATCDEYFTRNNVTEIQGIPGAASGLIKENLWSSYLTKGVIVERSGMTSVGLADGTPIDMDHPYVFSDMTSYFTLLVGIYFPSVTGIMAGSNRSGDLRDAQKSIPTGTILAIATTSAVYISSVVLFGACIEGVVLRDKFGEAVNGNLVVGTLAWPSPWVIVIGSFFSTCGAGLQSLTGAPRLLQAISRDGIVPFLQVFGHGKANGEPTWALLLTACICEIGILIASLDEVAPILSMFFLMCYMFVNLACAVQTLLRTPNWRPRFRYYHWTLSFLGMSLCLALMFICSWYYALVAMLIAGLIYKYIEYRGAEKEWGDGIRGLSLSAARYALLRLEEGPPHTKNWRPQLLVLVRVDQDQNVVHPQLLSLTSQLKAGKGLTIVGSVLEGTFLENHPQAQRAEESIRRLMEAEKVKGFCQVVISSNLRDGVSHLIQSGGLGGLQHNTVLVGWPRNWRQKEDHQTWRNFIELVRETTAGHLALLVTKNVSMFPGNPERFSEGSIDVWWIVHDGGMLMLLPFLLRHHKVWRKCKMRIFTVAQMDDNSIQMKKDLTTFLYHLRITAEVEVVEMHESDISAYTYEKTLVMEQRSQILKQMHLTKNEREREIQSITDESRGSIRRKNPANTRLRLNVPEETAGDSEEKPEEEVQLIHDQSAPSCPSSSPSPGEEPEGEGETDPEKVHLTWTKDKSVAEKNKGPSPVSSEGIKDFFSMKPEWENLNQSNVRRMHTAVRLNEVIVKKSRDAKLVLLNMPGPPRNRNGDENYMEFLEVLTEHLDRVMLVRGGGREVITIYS
S1P4 antagonist: human S1P4 receptor antagonism | hit rate 0.26% among 220,000 | O95977 | S1P4-expressing cells, antagonist mode, reporter read-out | inhibition, % at 4.98 µM; in the data active = inhibition above about 29%;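 also: 0% = wells stimulated with agonist and 100% = vehicle wells without agonist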
ROMK primary: modulates human ROMK potassium channel activity | P48048 | Tet-inducible ROMK, thallium flux fluorescence; actives lie on both sides | B-score at 10 µM | hit rate 2% among 130,000 | AID 1918;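 active = signal ratio slope over the read window, or its plate-corrected B-score, at least 3 SD from the plate mean, either direction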;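 also: B-score of the F/F0 ratio slope over 7 to 12 s after thallium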
RAM inhibit: yeast RAM network inhibition; S. cerevisiae dse1pr::URA3 reporter, 5-FOA growth OD615, 2 d; analog-sensitive cbk1-as2 kinase mutant strain; inhibition, % at 50 µM; hit rate 1.8% among 190,000;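 active = inhibition above a set limit, 3 SD over mean compound inhibition, cut at about 8.4% in these data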;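 also: 0% = DMSO-only wells with no growth and 100% = 10 µM 1-NA-PP1 full growth; inhibition rescues growth on 5-FOA so higher OD means more RAM inhibition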
Numbers without * were called inactive; . = no result given.

SMILES	S1P3 antag	S1P4 ag	Cl transport mod	S1P4 antagonist	ROMK primary	RAM inhibit
O=C(Nc1ccccc1C(F)(F)F)c1ncn[nH]1	-12.4	-0.9	-0.967	-4.5	.	.
CN(C)CC/C=C1\c2ccccc2COc2ccccc21	-12.3	0.5	-0.463	-21.9	.	2.3
O=C(CSc1nnc(-c2cc3ccccc3cc2O)n1Cc1ccco1)c1ccc(F)cc1	-4.3	-0.4	-0.168	-13.1	0.366	8.4*
CCN(CC)S(=O)(=O)c1cc(NS(=O)(=O)c2cc(Cl)ccc2Cl)ccc1C	-3.4	-0.6	-0.985	-4.0	.	11.1*
CC(C)CC(c1nnnn1CCc1ccccc1)N1CCN(C(=O)c2ccco2)CC1 (centres undefined)	-5.4	0.1	.	-1.8	-0.351	4.2
CC(C)NC(=O)CN(c1cccc(Br)c1)S(C)(=O)=O	-24.9	-0.3	1.11	0.1	1.79	-0.1
N#Cc1c(NC(=O)CCN2C(=O)c3ccccc3C2=O)oc(-c2ccccc2)c1-c1ccccc1	31.4	-0.3	.	3.0	0.939	9.5*
Cc1cc(-c2cc(C(=O)NCc3ccccc3)on2)nc(S(C)(=O)=O)n1	.	.	0.289	.	.	.
CC1C/C(=C/c2ccco2)C(=O)/C(=C/c2ccco2)C1 (centres undefined)	6.2	2.5	-0.984	-12.1	-1.24	1.8
C=CCN1C(=O)/C(=C/c2cccs2)S/C1=N\S(=O)(=O)c1ccc(F)cc1	-3.2	7.8	-0.07	-12.1	.	10.6*
Cc1cccc(NC(=O)c2ccccc2-c2ccccc2)c1	-15.8	0.5	-2.11	8.6	-0.631	-0.1
Cc1cc([N+](=O)[O-])ccc1NC(=S)NC(=O)Cc1ccccc1	.	0.6	8.51*	-4.4	-0.492	4.5
Cc1nn(-c2ccccc2)c(N2CCCC2)c1/C=N/Nc1ccc(S(=O)(=O)Nc2ccccc2)cc1[N+](=O)[O-]	-3.8	0.1	0.0491	-12.1	.	9.0*
Fc1ccc(-c2n[nH]c(=S)n2CC2CCCO2)cc1 (centres undefined)	.	-2.7	0.449	-8.5	2.45*	2.9
CCN(CC)S(=O)(=O)c1cccc(NC(=O)c2cncc(Br)c2)c1	1.5	-2.1	-0.833	-34.4	0.0244	0.3
Cc1ccc(-c2cc(C(F)F)n3ncc(C(=O)N4CCCCC4c4cccnc4)c3n2)cc1 (centres undefined)	-7.3	2.5	-2.56	-24.2	-0.398	3.4
Cc1ccc(O)c(CNc2ccc(S(=O)(=O)Nc3nccs3)cc2)c1	-1.0	-1.8	.	-24.3	.	.
Cn1cc(CNC(=O)c2cc(-c3ccc(Br)cc3)nc3ccccc23)cn1	-1.0	-0.8	-0.277	-5.0	-1.15	8.8*
Cc1nn(CC(=O)c2ccccc2)c(=O)c2nn(-c3ccccc3F)c(C)c12	-11.6	-1.0	.	-14.7	1.16	0.4
COc1ccc(C(C)=O)cc1COc1ccc([N+](=O)[O-])c(C)c1	1.6	-1.1	-0.0597	-9.3	0.351	8.6*
Cc1cc2c(c(N)n1)c(=O)oc1ccccc12	24.7	-0.2	-0.0824	-11.8	-0.448	2.1
COc1ccc(-c2cc(C(F)(F)F)nc(N3CCCCCC3)n2)cc1	.	-1.8	.	-18.1	0.735	8.7*
Clc1ccc(-n2ncc3c(NCc4ccco4)ncnc32)cc1	.	-1.0	-0.206	11.2	3.88*	6.9
COc1ccc(S(=O)(=O)CCC(=O)N2CCN(c3ccc(F)cc3)CC2)cc1	-5.4	0.4	-0.452	-6.2	0.0457	10.2*
Cc1ccc(C)c(OCCCN2CCCC2)c1	15.3	-1.3	-0.938	1.1	.	0.1
SMILES	S1P3 antag	S1P4 ag	Cl transport mod	S1P4 antagonist	ROMK primary	RAM inhibit
O=C(/C=C/c1ccc(Cl)cc1Cl)N1CCN(c2ccccc2[N+](=O)[O-])CC1	3.1	-2.0	-0.171	-18.2	0.97	8.6*
CC(=O)NCCn1c(SCc2cc(=O)n3cc(Cl)ccc3n2)nc2ccccc2c1=O	-3.5	1.1	-1.47	6.7	0.619	10.9*
CCn1cc(C(=O)N2CCn3c(nc4ccccc43)C2)c(=O)c2ccc(C)nc21	68.3*	-1.6	-0.448	-21.8	.	0.6
CN1C(=O)COc2ccc(C(=O)c3oc4ccccc4c3-c3cnc4c(c3)COc3ccccc3-4)cc21	.	2.1	-0.705	-10.7	-0.116	6.0
C=CCN(C(=O)CNC(=O)c1cccs1)C(C(=O)NC1CCCCC1)c1cccnc1 (centres undefined)	2.5	-0.1	-1.6	-11.6	0.242	0.4
CN=c1scc(-c2ccccc2F)n1/N=C/c1ccc(O)c(O)c1O	-6.7	3.2	-0.346	-13.7	-0.0957	-1.2
O=C(CCCn1c(=S)[nH]c2ccccc2c1=O)NCCSCc1ccccc1	10.0	-1.0	0.554	-4.5	-1.25	4.4
COc1ccc(NC(=O)COC(=O)c2cc(SC)ccc2Cl)c(OC)c1	-10.1	-0.2	0.798	-7.8	0.1	6.2
Cc1nn(-c2ccccc2)c2c1C(c1ccncc1)C(C#N)=C(N)O2 (centres undefined)	-38.3	5.3	-0.055	-3.4	-0.283	0.8
Cc1cccc(NC(=S)NC(=O)c2ccco2)n1	-8.7	0.5	28*	-2.4	.	0.1
COc1ccc(/C=C(\CC(=O)O)c2nc3ccccc3o2)cc1	-11.6	-1.1	.	-18.2	0.85	9.6*
CCOC(=O)c1oc2ccccc2c1CSc1nnnn1-c1ccc(C)cc1	7.6	-0.6	1.09	1.2	.	10.2*
Cc1cc(C)nc(NS(=O)(=O)c2ccc(NC(=O)CN3C(=O)S/C(=C\c4ccccc4)C3=O)cc2)n1	-4.3	1.1	0.189	-17.1	.	9.9*
Cc1ccc(S(=O)(=O)NCC(=O)N(CC(=O)NCC2CCCO2)Cc2ccco2)cc1 (centres undefined)	-14.9	-0.3	0.0206	-12.5	0.26	2.0
Cc1ccc(/C=C2/NC(=O)N(Cc3ccccc3)C2=O)s1	.	-0.3	-1.22	-23.0	.	5.4
O=C(Nc1ncc2c(n1)-c1ccccc1OC2)c1cccc([N+](=O)[O-])c1	0.7	-0.4	-0.397	-7.6	0.312	8.6*
COc1ccc(/C=C/c2nc(-c3ccccc3O)n[nH]2)cc1	2.5	0.6	-0.126	-17.8	0.18	8.8*
Cc1c(C(=O)O)sc2nc(SCC(=O)Nc3ccc(S(=O)(=O)NC(C)(C)C)cc3)[nH]c(=O)c12	-12.4	-0.8	0.641	-8.3	-0.576	8.5*
CCOC(=O)C1=C(C)NC(SCC(=O)OC)=C(C#N)C1c1ccc(C(=O)OC)cc1 (centres undefined)	9.0	1.1	.	1.5	-1.29	10.8*
Cc1ccc(CS(=O)(=O)CCC(=O)NCCCN2CCCC2)cc1	81.7*	1.0	.	-14.5	.	4.8
O=C(Nc1cccnc1)C1CCC(CNS(=O)(=O)c2cccc3nsnc23)CC1 (centres undefined)	15.0	3.3	0.0393	-6.1	0.54	.
Cc1cc(C)cc(C(=O)NCC(=O)OCC(=O)Nc2cccnc2Cl)c1	6.2	2.6	-1.58	0.8	2.23	2.0
CCC/C(C)=N/NC(=O)c1ccccc1O	0.5	0.2	0.11	-28.8	.	0.2
CCOc1ccccc1CNC(=O)c1nn(CC)cc1[N+](=O)[O-]	-9.7	0.4	-0.457	-16.9	-0.118	4.2
COC(=O)c1sc(-c2ccccc2)cc1NC(=O)c1cc(OC)cc(OC)c1	5.0	0.9	0.0842	-8.8	0.0154	8.8*
